# In PubChem BioAssay (EPA / NIEHS):
# Records with an inconclusive call do not appear. Activity calls are given as the source filed them. The calls were made as follows, unless noted: active = hit-call score of the fitted dose curve at least 0.9, where 1 is the maximum; inactive = score below 0.9.
# Experiments:
# [1] = CCTE_Harrill_HTTr_Viability_MCF7: CCTE's 6-hour Cell Viability Assessment for the High-Throughput Transcriptomics (HTTr) Platform, in MCF-7 cells cultured in DMEM + 10% fetal bovine serum, Harrill Lab (AID 2284010)
# Procedure, shortened: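 PI exclusion, high-content imaging; 8-pt dilution series, 6 h exposure; bidirectional fit vs DMSO (neg. ctrl/baseline); gain of signal = loss of membrane integrity.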
# [2] = CCTE_Harrill_HTTr_Apoptosis_MCF7: CCTE's 6-hour Apoptosis Assessment for the High-Throughput Transcriptomics (HTTr) Platform, in MCF-7 cells cultured in DMEM + 10% fetal bovine serum, Harrill Lab (AID 2284011)
# Procedure, shortened: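 MCF-7 cells in DMEM + 10% fetal bovine serum were exposed to chemicals for 6 hours over an eight-point dilution series. Caspase-3/7 activation was imaged by high content imaging with CellEvent Caspase 3/7 Green; bidirectional fitting used DMSO as baseline.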
# [3] = molecular target: Ratio of Nucleoli Translocation and Cytoplasm, AR (gene 367) (UniProt P10275); experiment: UPITT_HCI_U2OS_AR_TIF2_Nucleoli_Cytoplasm_Ratio_Antagonist: University of Pittsburgh U2OS Androgen Receptor-Transcriptional Intermediary Factor 2 (AR-TIF2) Antagonism High Content Imaging Assay for Ratio of Nucleoli Translocation and Cytoplasm (AID 2283999; active = hit-call score of the fitted dose curve at least 0.9, where 1 is the maximum;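 also: antagonists lower the DHT-driven ratio of nucleolar to cytoplasmic red signal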)
# Sequence of Ratio of Nucleoli Translocation and Cytoplasm, AR (gene 367) (P10275 whole entry, looked up): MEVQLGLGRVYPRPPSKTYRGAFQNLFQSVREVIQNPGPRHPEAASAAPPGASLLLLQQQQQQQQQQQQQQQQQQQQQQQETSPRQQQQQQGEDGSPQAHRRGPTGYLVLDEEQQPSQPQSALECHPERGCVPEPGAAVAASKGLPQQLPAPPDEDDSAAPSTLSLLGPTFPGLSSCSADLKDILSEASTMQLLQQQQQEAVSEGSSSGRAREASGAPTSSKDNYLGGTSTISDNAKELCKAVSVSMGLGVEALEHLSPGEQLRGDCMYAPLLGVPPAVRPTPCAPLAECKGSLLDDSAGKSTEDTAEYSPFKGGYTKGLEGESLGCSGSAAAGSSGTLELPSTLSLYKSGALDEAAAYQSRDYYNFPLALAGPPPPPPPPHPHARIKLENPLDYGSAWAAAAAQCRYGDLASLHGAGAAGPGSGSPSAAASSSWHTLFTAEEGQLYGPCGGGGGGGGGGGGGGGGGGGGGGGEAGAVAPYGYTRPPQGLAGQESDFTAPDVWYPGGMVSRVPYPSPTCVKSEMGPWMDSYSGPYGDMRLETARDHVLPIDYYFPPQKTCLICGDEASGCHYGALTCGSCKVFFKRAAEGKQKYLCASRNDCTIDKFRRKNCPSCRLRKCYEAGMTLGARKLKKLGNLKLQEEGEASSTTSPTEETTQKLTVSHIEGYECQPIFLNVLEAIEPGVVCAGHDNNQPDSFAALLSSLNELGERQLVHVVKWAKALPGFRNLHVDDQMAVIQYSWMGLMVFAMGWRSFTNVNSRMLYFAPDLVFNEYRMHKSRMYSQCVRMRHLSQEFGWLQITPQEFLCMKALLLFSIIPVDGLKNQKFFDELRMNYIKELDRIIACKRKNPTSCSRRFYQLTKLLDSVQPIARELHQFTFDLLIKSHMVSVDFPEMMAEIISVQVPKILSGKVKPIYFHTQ
# Procedure, shortened: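 Read-out is the ratio of nucleolar to cytoplasmic AR-RFP fluorescence, imaged by high-content microscopy in U2OS cells coexpressing TIF2-GFP. Single-point 20 uM screen, triplicate confirmation, then 0.195–50 uM dose response; activity referenced to DHT baseline.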
# [4] = molecular target: Ratio of Nucleoli Translocation and Cytoplasm, AR (gene 367) (UniProt P10275); experiment: UPITT_HCI_U2OS_AR_TIF2_Nucleoli_Cytoplasm_Ratio_Agonist: University of Pittsburgh U2OS Androgen Receptor-Transcriptional Intermediary Factor 2 (AR-TIF2) Agonism High Content Imaging Assay for Ratio of Nucleoli Translocation and Cytoplasm (AID 2284000; active = hit-call score of the fitted dose curve at least 0.9, where 1 is the maximum;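 also: hits raise the red nucleolar to cytoplasm ratio above vehicle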)
# Procedure, shortened: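 Primary screen at 20 uM final (0.2% DMSO), then triplicate confirmation and dose-response from 0.195 to 50 uM final (0.5% DMSO). Cells: U2OS with AR-RFP and TIF2-GFP. Endpoint is the nucleoli/cytoplasm red-fluorescence ratio, gain-of-signal vs DMSO.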
# [5] = CCTE_Shafer_MEA_acute_spike_number: CCTE's Neural Acute Assay for Total Number of Spikes, Shafer Lab (AID 2284008);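 as to AC50: curve fitted for decrease in spike count so AC50 reflects inhibitors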
# Procedure, shortened: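 Primary rat cortical neurons on 16-electrode MEA wells; on DIV 13 or 15, 40-min baseline then 40-min recording with compound (0.03-40 uM) at 37 C. Spikes detected at 8x rms noise; percent change versus baseline, DMSO as negative control.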
# [6] = CCTE_Shafer_MEA_acute_firing_rate_mean: CCTE's Neural Acute Assay for Mean Firing Rate, Shafer Lab (AID 2284009);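 also: analyzed for loss of signal so actives lower firing rate relative to DMSO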
# Procedure, shortened: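 Spontaneous spiking of primary rat cortical networks, DIV 13/15, 37 C. Compound 0.03-40 uM, n ≥3 wells; 40 min baseline vs 40 min treated. Endpoint fitted in loss-of-signal direction against DMSO.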
# [7] = CCTE_Simmons_MITO_basal_resp_rate: CCTE's HepG2 Seahorse XF Respirometric Screening Assay at Basal Respiratory State, Simmons Lab (AID 2284001); details: actives raise or lower the signal
# Procedure, shortened: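 Readout is oxygen consumption rate after test compound injection, measured by Seahorse XF in HepG2 cells. Seven concentrations from 125 nM up to 100 uM final are tested, and activity in either direction is fitted against DMSO.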
# [8] = CCTE_Simmons_MITO_max_resp_rate: CCTE's HepG2 Seahorse XF Respirometric Screening Assay at Maximal Respiratory State [uncoupled], Simmons Lab (AID 2284002); details: actives raise or lower the signal
# Procedure, shortened: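 HepG2 oxygen consumption was read on a Seahorse XF96 after FCCP uncoupler injection, following test compound injection; 7 concentrations, 125 nM–100 uM final, three biological replicates. Bidirectional fitting against DMSO vehicle baseline.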
# [9] = CCTE_Simmons_MITO_inhib_resp_rate: CCTE's HepG2 Seahorse XF Respirometric Screening Assay at Inhibited Respiratory State [full ETC block], Simmons Lab (AID 2284006); details: actives raise or lower the signal
# Procedure, shortened: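 OCR read-out in the inhibited phase following rotenone/antimycin A, after compound and FCCP injections, in HepG2 cells. Seven concentrations (125 nM to 100 uM final), three biological replicates, 6-min cycles over 72 min; DMSO baseline.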
# [10] = CCTE_Simmons_MITO_viability: CellTiter-Glo Viability Assessment for CCTE's HepG2 Seahorse XF Respirometric Screening Assay [post-hoc], Simmons Lab (AID 2284007; active = hit-call score of the fitted dose curve at least 0.9, where 1 is the maximum)
# Procedure, shortened: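 Luciferase-coupled ATP luminescence, single endpoint. HepG2, post-respirometry. Compound 125 nM–100 uM final, 7 conc., 90 min. n=3 biological, technical singles. DMSO vehicle/baseline; dichlone 10 nM–100 uM, 8 conc., as positive control.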
compound,measurement,setting,value
Nc1ccc([N+](=O)[O-])cc1Cl,outcome,[1],inactive
same,outcome,[2],inactive
c1ccc(OP(Oc2ccccc2)Oc2ccccc2)cc1,outcome,[1],inactive
same,outcome,[2],inactive
O=P(OCC(Br)CBr)(OCC(Br)CBr)OCC(Br)CBr (stereo not given),outcome,[3],inactive
same,outcome,[4],inactive
same,outcome,[1],inactive
same,outcome,[2],inactive
CCCCC(CC)COP(=O)(Oc1ccccc1)Oc1ccccc1 (stereo not given),outcome,[3],inactive
same,outcome,[4],inactive
same,AC50,[5],15 µM (active)
same,AC50,[6],15 µM (active)
same,outcome,[1],inactive
same,outcome,[2],inactive
CCCCCCCc1ccc(O)cc1,AC50,[3],79.6 µM (active)
same,AC50,[4],28.9 µM (active)
same,AC50,[7],40.4 µM (active)
same,AC50,[8],27.6 µM (active)
same,outcome,[9],inactive
same,outcome,[1],inactive
same,outcome,[2],inactive
CC(C)(C)N(NC(=O)c1ccc(Cl)cc1)C(=O)c1ccccc1,outcome,[3],inactive
same,outcome,[1],inactive
same,outcome,[2],inactive
CCN(CC)c1ccccc1,outcome,[4],inactive
same,outcome,[1],inactive
same,outcome,[2],inactive
ClC(Cl)c1ccccc1,outcome,[1],inactive
same,outcome,[2],inactive
CCCCN(CC)C(=O)SCCC,outcome,[3],inactive
same,outcome,[4],inactive
same,outcome,[1],inactive
same,outcome,[2],inactive
CCOc1ccc(C(C)(C)COCc2cccc(Oc3ccccc3)c2)cc1,outcome,[5],inactive
same,outcome,[6],inactive
same,outcome,[1],inactive
same,outcome,[2],inactive
CO/N=C(/C(=O)OC)c1ccccc1COc1ccccc1C,outcome,[3],inactive
same,outcome,[4],inactive
same,outcome,[1],inactive
same,outcome,[2],inactive
O=C(O)C1C(C(=O)O)C2(Cl)C(Cl)=C(Cl)C1(Cl)C2(Cl)Cl (stereo not given),outcome,[5],inactive
same,outcome,[6],inactive
same,outcome,[1],inactive
same,outcome,[2],inactive
c1ccc2c(c1)Nc1ccccc1S2,AC50,[5],4.42 µM (active)
same,AC50,[6],4.45 µM (active)
same,outcome,[1],inactive
same,outcome,[2],inactive
Cc1ccc(N)cc1N,outcome,[7],inactive
same,outcome,[8],inactive
same,outcome,[9],inactive
same,outcome,[5],inactive
same,outcome,[6],inactive
same,outcome,[1],inactive
same,outcome,[2],inactive
CC(C)(C)c1ccccc1OP(=O)(Oc1ccccc1)Oc1ccccc1,AC50,[5],1.33 µM (active)
same,AC50,[6],1.33 µM (active)
CC(C)(C)c1ccc(O)cc1,AC50,[7],37.2 µM (active)
same,outcome,[8],inactive
same,outcome,[9],inactive
same,outcome,[10],inactive
same,outcome,[1],inactive
same,outcome,[2],inactive
CCCCOCCOP(=O)(OCCOCCCC)OCCOCCCC,outcome,[1],inactive
same,outcome,[2],inactive
CCOS(=O)(=O)OCC,outcome,[1],inactive
same,outcome,[2],inactive
ClC(Cl)(Cl)c1ccccc1,outcome,[7],inactive
same,outcome,[8],inactive
same,outcome,[9],inactive
same,outcome,[10],inactive
same,outcome,[5],inactive
same,outcome,[6],inactive
same,outcome,[1],inactive
same,outcome,[2],inactive
ClC(Cl)=C(c1ccc(Cl)cc1)c1ccccc1Cl,outcome,[3],inactive
same,outcome,[4],inactive
same,outcome,[1],inactive
same,outcome,[2],inactive
CC(Cl)(Cl)C(=O)O,outcome,[5],inactive
same,outcome,[6],inactive
same,outcome,[1],inactive
same,outcome,[2],inactive
COCCOCCO,outcome,[5],inactive
same,outcome,[6],inactive
same,outcome,[1],inactive
same,outcome,[2],inactive
CCC1(c2ccccc2)C(=O)N=C(O)NC1=O (stereo not given),outcome,[5],inactive
same,outcome,[6],inactive
same,outcome,[1],inactive
same,outcome,[2],inactive
[N-]=[N+]=[N-],outcome,[3],inactive
same,outcome,[4],inactive
same,outcome,[7],inactive
same,AC50,[8],50 µM (active)
same,outcome,[9],inactive
same,outcome,[5],inactive
same,outcome,[6],inactive
same,outcome,[1],inactive
same,outcome,[2],inactive
ClC1=C(Cl)C2(Cl)C3C(Cl)C(Cl)CC3C1(Cl)C2(Cl)Cl (stereo not given),outcome,[3],inactive
same,outcome,[4],inactive
same,outcome,[5],inactive
same,outcome,[6],inactive
same,outcome,[1],inactive
same,outcome,[2],inactive
CCOP(=S)(OCC)SCSCC,outcome,[7],inactive
same,AC50,[8],50 µM (active)
same,outcome,[9],inactive
same,outcome,[10],inactive
same,outcome,[1],inactive
same,outcome,[2],inactive
CCOP(=S)(Oc1ccc([N+](=O)[O-])cc1)c1ccccc1 (stereo not given),AC50,[5],24.9 µM (active)
same,AC50,[6],25 µM (active)
same,outcome,[1],inactive
same,outcome,[2],inactive
O=[N+]([O-])c1ccc(Cl)c(Cl)c1,outcome,[1],inactive
same,outcome,[2],inactive
CCNc1nc(Cl)nc(NC(C)(C)C)n1,outcome,[4],inactive
same,outcome,[1],inactive
same,outcome,[2],inactive
c1cc2c3c(cccc3c1)CC2,outcome,[3],inactive
same,outcome,[4],inactive
same,outcome,[1],inactive
same,outcome,[2],inactive
CC1(C)CN=C(NN=C(/C=C/c2ccc(C(F)(F)F)cc2)/C=C/c2ccc(C(F)(F)F)cc2)NC1,outcome,[3],inactive
same,outcome,[4],inactive
same,outcome,[1],inactive
same,outcome,[2],inactive
CC(O)C#N (stereo not given),outcome,[1],inactive
same,outcome,[2],inactive
Cc1cccc(N)c1,outcome,[1],inactive
same,outcome,[2],inactive
COP(=O)(CCC(=O)NCO)OC,outcome,[5],inactive
same,outcome,[6],inactive
CCC(C)(C)c1ccc(O)cc1,AC50,[7],49.9 µM (active)
same,AC50,[8],42.5 µM (active)
same,outcome,[9],inactive
same,AC50,[5],0.186 µM (active)
same,AC50,[6],0.186 µM (active)
Nc1ccc2ccccc2c1,AC50,[5],0.109 µM (active)
same,AC50,[6],0.109 µM (active)
same,outcome,[1],inactive
same,outcome,[2],inactive
